# Results as given in PubChem BioAssay (EPA / NIEHS).
# Inconclusive results are not listed. Calls of active or inactive are those of the source. Rule for the calls, unless noted: active = hit-call score of the fitted dose curve at least 0.9, where 1 is the maximum; inconclusive = response in the unintended direction; inactive = score below 0.9.
# Legend:
# [1] = ATG_TAL_CIS: Attagene CIS-FACTORIAL HepG2 Assay for human TAL Basal Promoter (AID 2282966; active = hit-call score of the fitted dose curve at least 0.9, where 1 is the maximum; inactive = score below 0.9;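 note: background control endpoint measuring basal TAL promoter reporter mRNA not a specific factor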); conditions: HepG2 Attagene cis-factorial TAL promoter reporter; actives raise or lower the signal
# In short: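 Readout: reporter mRNA, fluorescence by CE. System: HepG2, transient multi-reporter transfection, endogenous TF activity. Exposure: 24 h. Analysis: bidirectional, DMSO-normalized; background control.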
# [2] = ATG_TGFb_CIS: Attagene CIS-FACTORIAL HepG2 Assay for human Transforming Growth Factor (TGF) (AID 2282967; active = hit-call score of the fitted dose curve at least 0.9, where 1 is the maximum; inactive = score below 0.9); conditions: HepG2 Attagene CIS TGFb reporter, mRNA transcription; actives raise or lower the signal
# In short: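 Transcript-level reporter readout: HepG2 transfectants, 24 h exposure, RNA to cDNA, reporter-specific PCR, fluorescent primer extension, capillary sizing against ROX standards. Gain- or loss-of-signal relative to DMSO.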
# [3] = biological target: Nuclear receptor subfamily 1 group I member 3 (Homo sapiens) (UniProt Q14994); test: ATG_CAR_TRANS: Attagene TRANS-FACTORIAL HepG2 Assay for human Constitutive Androstane Receptor (CAR) (AID 2282969); conditions: HepG2 Attagene TRANS-FACTORIAL CAR reporter;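 note: activators raise reporter mRNA above DMSO so AC50 marks induction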
# In short: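 HepG2 cells transiently transfected with multiplexed GAL4-UAS reporter units expressing chimeric NR-Gal4 proteins; compound exposure 24 h. Reporter mRNA measured by RT-PCR, 6-FAM labelling, HpaI digestion and capillary electrophoresis; gain-of-signal fitted against DMSO baseline.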
# [4] = biological target: Estrogen receptor (Homo sapiens) (UniProt P03372); test: ATG_ERa_TRANS: Attagene TRANS-FACTORIAL HepG2 Assay for human Estrogen Receptor alpha (ERa) (AID 2282970); conditions: HepG2 Attagene TRANS ERa GAL4 reporter, mRNA
# Chain of Estrogen receptor (Homo sapiens) (P03372 whole entry, looked up, the tested form may be a part): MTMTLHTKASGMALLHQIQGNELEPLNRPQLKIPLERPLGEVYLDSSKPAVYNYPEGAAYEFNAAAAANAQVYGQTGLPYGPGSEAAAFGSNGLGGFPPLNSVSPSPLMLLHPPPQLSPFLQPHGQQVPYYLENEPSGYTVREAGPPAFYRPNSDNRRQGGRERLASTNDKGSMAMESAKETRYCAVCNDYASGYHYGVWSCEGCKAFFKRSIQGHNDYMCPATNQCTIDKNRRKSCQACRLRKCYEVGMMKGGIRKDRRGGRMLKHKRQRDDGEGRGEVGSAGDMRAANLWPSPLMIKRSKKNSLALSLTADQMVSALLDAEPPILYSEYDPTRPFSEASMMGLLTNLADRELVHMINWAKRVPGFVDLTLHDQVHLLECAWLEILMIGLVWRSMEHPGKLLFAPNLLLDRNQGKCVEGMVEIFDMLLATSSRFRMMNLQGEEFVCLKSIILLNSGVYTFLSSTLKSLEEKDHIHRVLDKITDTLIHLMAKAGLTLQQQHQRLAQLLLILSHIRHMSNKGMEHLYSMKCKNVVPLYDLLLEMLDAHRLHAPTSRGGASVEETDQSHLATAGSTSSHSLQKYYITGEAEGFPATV
# In short: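 Transactivation via ERa-Gal4 chimera in HepG2; 24 hour incubation; reporter mRNA detected by fluorescence RT-PCR and capillary electrophoresis.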
# [5] = biological target: X-box-binding protein 1 (Homo sapiens) (UniProt P17861); test: ATG_Xbp1_CIS: Attagene CIS-FACTORIAL HepG2 Assay for human X-box Binding Protein 1 (XBP1) (AID 2282972; active = hit-call score of the fitted dose curve at least 0.9, where 1 is the maximum; inactive = score below 0.9); conditions: HepG2 XBP1 cis-element reporter, Attagene multiplex; actives raise or lower the signal
# Chain of X-box-binding protein 1 (Homo sapiens) (P17861 whole entry, looked up): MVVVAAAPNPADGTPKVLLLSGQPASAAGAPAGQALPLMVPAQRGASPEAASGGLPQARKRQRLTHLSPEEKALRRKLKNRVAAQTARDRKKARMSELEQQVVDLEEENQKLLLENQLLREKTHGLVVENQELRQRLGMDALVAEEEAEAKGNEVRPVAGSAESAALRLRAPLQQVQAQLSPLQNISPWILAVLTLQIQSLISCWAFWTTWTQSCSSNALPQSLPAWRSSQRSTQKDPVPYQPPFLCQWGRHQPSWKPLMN
# In short: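 After a 24-hour chemical exposure of HepG2 cells carrying cis-regulated reporters, reporter mRNA levels are assessed. Quantification uses RT-PCR, 6-FAM labelling and capillary electrophoresis. Gain- or loss-of-signal is fitted against DMSO.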
# [6] = ATG_M_19_TRANS: Attagene TRANS-FACTORIAL HepG2 Assay for M19 Transcription Factor (Internal Marker) (AID 2282974); conditions: HepG2 Attagene TRANS-FACTORIAL M19 internal marker reporter
# In short: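 Cells: human HepG2, transiently transfected with multiplexed reporter transcription units. Exposure: 24 h. Detection: RT-PCR of reporter mRNA with capillary electrophoresis. Analysis: gain-of-signal vs DMSO.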
# [7] = biological target: Glucocorticoid receptor (Homo sapiens) (UniProt P04150); test: ATG_GR_TRANS: Attagene TRANS-FACTORIAL HepG2 Assay for human Glucocorticoid Receptor (GR) (AID 2282978); conditions: HepG2 Attagene TRANS GR reporter, mRNA transcription;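 note: activators score as hits since higher reporter transcript over DMSO is fitted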
# Chain of Glucocorticoid receptor (Homo sapiens) (P04150 whole entry, looked up, the tested form may be a part): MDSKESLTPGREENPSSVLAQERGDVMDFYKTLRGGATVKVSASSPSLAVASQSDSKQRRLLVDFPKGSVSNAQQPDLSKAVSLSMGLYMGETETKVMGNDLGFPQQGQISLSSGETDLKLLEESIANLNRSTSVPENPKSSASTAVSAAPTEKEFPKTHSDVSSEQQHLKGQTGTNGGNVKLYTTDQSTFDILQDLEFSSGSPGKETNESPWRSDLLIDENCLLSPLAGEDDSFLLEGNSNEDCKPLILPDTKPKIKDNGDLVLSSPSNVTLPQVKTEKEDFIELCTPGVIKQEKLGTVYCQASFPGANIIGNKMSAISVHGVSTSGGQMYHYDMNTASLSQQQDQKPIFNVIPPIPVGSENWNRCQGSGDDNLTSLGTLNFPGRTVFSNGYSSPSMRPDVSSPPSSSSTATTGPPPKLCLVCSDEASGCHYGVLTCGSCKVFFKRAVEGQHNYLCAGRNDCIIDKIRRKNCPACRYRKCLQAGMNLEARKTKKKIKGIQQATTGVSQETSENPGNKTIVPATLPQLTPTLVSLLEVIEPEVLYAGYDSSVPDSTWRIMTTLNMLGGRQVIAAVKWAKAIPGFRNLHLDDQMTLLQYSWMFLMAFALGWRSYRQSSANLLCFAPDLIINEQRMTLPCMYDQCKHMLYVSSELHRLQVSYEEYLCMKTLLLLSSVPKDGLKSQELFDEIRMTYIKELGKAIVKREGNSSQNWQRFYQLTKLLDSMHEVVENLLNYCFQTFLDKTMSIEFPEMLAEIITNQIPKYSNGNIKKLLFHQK
# In short: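 In this trans-factorial format, exogenous NR-GAL4 chimeric proteins in transfected HepG2 cells regulate GAL4-UAS reporter transcription. After 24 h treatment, reporter mRNA induction relative to DMSO is read by RT-PCR and capillary electrophoresis.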
# [8] = biological target: Oxysterols receptor LXR-beta (Homo sapiens) (UniProt P55055); test: ATG_LXRb_TRANS: Attagene TRANS-FACTORIAL HepG2 Assay for human Liver X Receptor beta (LXRb) (AID 2282981); conditions: HepG2 Attagene TRANS GAL4-LXRb reporter, mRNA
# Chain of Oxysterols receptor LXR-beta (Homo sapiens) (P55055 whole entry, looked up, the tested form may be a part): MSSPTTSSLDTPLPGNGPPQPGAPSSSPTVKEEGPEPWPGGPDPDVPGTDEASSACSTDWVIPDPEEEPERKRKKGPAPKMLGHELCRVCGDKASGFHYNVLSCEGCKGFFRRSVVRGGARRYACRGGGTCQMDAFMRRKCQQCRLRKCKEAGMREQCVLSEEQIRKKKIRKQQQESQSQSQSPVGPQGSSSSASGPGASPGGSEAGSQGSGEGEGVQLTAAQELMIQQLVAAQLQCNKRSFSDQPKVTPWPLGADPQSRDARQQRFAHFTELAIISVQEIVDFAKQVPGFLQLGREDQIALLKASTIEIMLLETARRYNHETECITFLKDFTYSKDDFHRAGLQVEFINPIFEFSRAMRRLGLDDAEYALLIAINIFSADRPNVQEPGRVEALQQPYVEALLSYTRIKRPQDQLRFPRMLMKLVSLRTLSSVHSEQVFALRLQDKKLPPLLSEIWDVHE
# In short: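 HepG2 cells transiently transfected with multiple reporter transcription units carrying chimeric NR-Gal4 proteins acting on GAL4-UAS reporters; compound exposure 24 h. Reporter mRNA quantified by RT-PCR, 6-FAM labelling, HpaI digestion and capillary electrophoresis; gain of signal versus DMSO.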
# [9] = biological target: Transcriptional activator Myb (Homo sapiens) (UniProt P10242); test: ATG_Myb_CIS: Attagene CIS-FACTORIAL HepG2 Assay for human Myeloblastosis (Myb) Proto-Oncogene Transcription Factor (AID 2282986; active = hit-call score of the fitted dose curve at least 0.9, where 1 is the maximum; inactive = score below 0.9); conditions: HepG2 Attagene CIS-FACTORIAL Myb reporter transcription; actives raise or lower the signal
# Chain of Transcriptional activator Myb (Homo sapiens) (P10242 whole entry, looked up): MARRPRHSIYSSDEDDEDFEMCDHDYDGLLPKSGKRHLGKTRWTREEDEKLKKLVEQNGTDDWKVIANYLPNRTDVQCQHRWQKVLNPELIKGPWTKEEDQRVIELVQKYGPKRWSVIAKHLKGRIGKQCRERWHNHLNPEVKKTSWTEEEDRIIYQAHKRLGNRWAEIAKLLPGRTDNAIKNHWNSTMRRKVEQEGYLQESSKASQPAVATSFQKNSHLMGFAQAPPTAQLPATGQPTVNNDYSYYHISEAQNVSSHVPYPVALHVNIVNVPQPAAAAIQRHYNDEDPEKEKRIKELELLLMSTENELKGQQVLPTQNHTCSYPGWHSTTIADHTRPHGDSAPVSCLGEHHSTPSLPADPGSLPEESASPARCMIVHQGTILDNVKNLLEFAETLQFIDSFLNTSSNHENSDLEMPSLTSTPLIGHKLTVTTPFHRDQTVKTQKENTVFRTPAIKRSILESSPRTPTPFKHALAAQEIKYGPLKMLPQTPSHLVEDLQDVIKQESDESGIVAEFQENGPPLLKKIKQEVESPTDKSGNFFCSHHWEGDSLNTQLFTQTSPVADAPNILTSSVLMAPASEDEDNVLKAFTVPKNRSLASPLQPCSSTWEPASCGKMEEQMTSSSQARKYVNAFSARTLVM
# In short: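 Steps: transfect HepG2 with cis-regulated reporter units; dose with chemical for 24 h; isolate RNA, reverse-transcribe, PCR-amplify and FAM-label reporter sequences; digest with HpaI; resolve by capillary electrophoresis. Activity fitted in both directions relative to DMSO.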
# [10] = ATG_VDRE_CIS: Attagene CIS-FACTORIAL HepG2 Assay for human Vitamin D Receptor Element (VDRE) (AID 2282968; active = hit-call score of the fitted dose curve at least 0.9, where 1 is the maximum; inactive = score below 0.9); conditions: HepG2 VDRE cis-reporter transcription, actives raise or lower the signal
# In short: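 HepG2 cells transiently transfected with cis-element reporter units, dosed 24 h; reporter mRNA measured by RT-PCR, 6-FAM labeling, HpaI digestion and capillary electrophoresis. Activity fitted bidirectionally against DMSO baseline.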
# [11] = ATG_GAL4_TRANS: Attagene TRANS-FACTORIAL HepG2 Assay for GAL4 (Internal Marker) (AID 2282976); conditions: HepG2 Attagene TRANS GAL4 internal marker reporter
# In short: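 Fluorescence from capillary electrophoresis of labelled RT-PCR products quantifies reporter mRNA induction after 24 h dosing of HepG2 cells carrying transfected GAL4-UAS reporter transcription units. Vehicle DMSO serves as baseline.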
# [12] = biological target: Bile acid receptor (Homo sapiens) (UniProt Q96RI1); test: ATG_FXR_TRANS: Attagene TRANS-FACTORIAL HepG2 Assay for Farnesoid X Receptor (FXR) (AID 2282979); conditions: HepG2 Attagene TRANS FXR-GAL4 reporter transcription;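 note: hits raise reporter mRNA above DMSO so AC50 marks FXR activation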
# Chain of Bile acid receptor (Homo sapiens) (Q96RI1 whole entry, looked up, the tested form may be a part): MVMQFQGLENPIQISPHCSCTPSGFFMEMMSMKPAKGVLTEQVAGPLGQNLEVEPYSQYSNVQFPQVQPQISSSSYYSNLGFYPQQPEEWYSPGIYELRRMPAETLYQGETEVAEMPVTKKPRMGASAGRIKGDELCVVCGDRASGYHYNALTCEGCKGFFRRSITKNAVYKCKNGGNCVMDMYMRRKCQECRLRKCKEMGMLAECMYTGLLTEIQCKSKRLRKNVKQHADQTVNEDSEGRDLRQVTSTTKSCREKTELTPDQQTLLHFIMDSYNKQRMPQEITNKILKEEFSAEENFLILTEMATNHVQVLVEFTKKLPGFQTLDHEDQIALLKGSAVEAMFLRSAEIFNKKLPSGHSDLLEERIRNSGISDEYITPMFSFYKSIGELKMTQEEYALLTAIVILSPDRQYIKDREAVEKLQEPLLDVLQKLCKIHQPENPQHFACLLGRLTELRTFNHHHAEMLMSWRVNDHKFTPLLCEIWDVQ
# In short: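 Chimeric FXR-GAL4 activity in transiently transfected human HepG2 liver cells is scored as induction of reporter mRNA after 24 h of dosing. Detection uses RT-PCR with fluorescent labelling and capillary electrophoresis, with DMSO serving as baseline.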
# [13] = biological target: Oxysterols receptor LXR-alpha (Homo sapiens) (UniProt Q13133); test: ATG_LXRa_TRANS: Attagene TRANS-FACTORIAL HepG2 Assay for human Liver X Receptor alpha (LXRa) (AID 2282980); conditions: HepG2 Attagene TRANS reporter, LXRa transactivation
# Chain of Oxysterols receptor LXR-alpha (Homo sapiens) (Q13133 whole entry, looked up): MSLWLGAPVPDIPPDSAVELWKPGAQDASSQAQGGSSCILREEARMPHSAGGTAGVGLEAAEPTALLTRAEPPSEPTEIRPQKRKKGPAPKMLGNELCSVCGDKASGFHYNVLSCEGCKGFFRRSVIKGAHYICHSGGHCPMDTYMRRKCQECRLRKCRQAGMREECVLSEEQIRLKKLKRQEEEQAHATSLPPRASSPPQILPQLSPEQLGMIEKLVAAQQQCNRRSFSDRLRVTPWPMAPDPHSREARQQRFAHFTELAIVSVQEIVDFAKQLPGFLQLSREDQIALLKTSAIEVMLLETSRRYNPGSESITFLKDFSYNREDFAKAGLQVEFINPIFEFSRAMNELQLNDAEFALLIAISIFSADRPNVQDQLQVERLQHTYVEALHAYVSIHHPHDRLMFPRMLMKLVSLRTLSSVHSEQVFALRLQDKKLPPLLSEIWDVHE
# In short: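 Transient HepG2 transfectants, 24 h dosing, RT-PCR/CE mRNA reporter quantitation; gain-of-signal vs DMSO.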
# [14] = biological target: Estrogen-related receptor gamma (Homo sapiens) (UniProt P62508); test: ATG_ERRg_TRANS: Attagene TRANS-FACTORIAL HepG2 Assay for human Estrogen-Related Receptor gamma (ERRg) (AID 2282977); conditions: HepG2 Attagene TRANS reporter, ERRg transactivation;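 note: hits increase reporter signal over DMSO so potencies reflect activators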
# In short: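 Transient HepG2 transfectants, 24 h compound exposure, GAL4-UAS reporter mRNA by RT-PCR/6-FAM labelling/capillary electrophoresis; positive direction vs DMSO.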
# [15] = biological target: Hepatocyte nuclear factor 4-alpha (Homo sapiens) (UniProt P41235); test: ATG_HNF4a_TRANS: Attagene TRANS-FACTORIAL HepG2 Assay for human Hepatocyte Nuclear Factor 4 alpha (HNF4a) (AID 2282982); conditions: HepG2 HNF4a transactivation reporter, mRNA readout
# Chain of Hepatocyte nuclear factor 4-alpha (Homo sapiens) (P41235 whole entry, looked up, the tested form may be a part): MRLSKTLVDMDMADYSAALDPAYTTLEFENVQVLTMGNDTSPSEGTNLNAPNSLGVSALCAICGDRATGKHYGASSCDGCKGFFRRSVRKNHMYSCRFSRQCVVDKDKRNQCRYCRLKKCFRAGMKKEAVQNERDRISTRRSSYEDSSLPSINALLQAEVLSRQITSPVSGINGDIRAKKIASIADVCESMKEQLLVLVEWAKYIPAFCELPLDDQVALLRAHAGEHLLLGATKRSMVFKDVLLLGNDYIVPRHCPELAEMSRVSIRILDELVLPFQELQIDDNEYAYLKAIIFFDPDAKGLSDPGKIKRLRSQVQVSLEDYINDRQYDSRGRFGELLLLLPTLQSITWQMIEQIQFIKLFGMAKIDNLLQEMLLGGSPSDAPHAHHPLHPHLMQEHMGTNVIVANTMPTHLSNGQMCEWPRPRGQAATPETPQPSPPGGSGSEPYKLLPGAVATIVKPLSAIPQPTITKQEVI
# In short: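 HepG2 cells transiently transfected with multiplexed GAL4-UAS reporter units responsive to chimeric NR-GAL4 proteins; compound exposure 24 h. Reporter mRNA quantified by RT-PCR, 6-FAM labelling, HpaI digestion and capillary electrophoresis; gain of signal versus DMSO baseline.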
# [16] = ATG_M_06_TRANS: Attagene TRANS-FACTORIAL HepG2 Assay for M06 Transcription Factor (Internal Marker) (AID 2282983); conditions: HepG2 Attagene TRANS M06 internal marker reporter;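 note: reporter transcript level by RT-PCR then capillary electrophoresis fluorescence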
# In short: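 Measured by capillary electrophoresis of fluorescently labelled RT-PCR products, this endpoint reflects reporter mRNA in HepG2 cells harbouring exogenous NR-GAL4 reporter constructs after 24 h exposure, with DMSO as baseline.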
# [17] = ATG_M_32_TRANS: Attagene TRANS-FACTORIAL HepG2 Assay for M32 Transcription Factor (Internal Marker) (AID 2282984); conditions: HepG2 Attagene TRANS M32 internal marker reporter;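 note: transcript level of a background control reporter unit measured by RT-PCR and capillary electrophoresis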
# In short: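 HepG2 cells transiently transfected with multiple GAL4-UAS reporter transcription units, dosed for 24 hours; reporter mRNA quantified by RT-PCR, 6-FAM primer extension, HpaI digestion and capillary electrophoresis. Gain-of-signal fitted versus DMSO baseline; internal background-control marker.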
# [18] = biological target: Nuclear receptor subfamily 4 group A member 2 (Homo sapiens) (UniProt P43354); test: ATG_NURR1_TRANS: Attagene TRANS-FACTORIAL HepG2 Assay for human Nuclear Receptor Related Protein 1 (NURR1) (AID 2282985); conditions: HepG2 Attagene TRANS reporter, mRNA readout
# Chain of Nuclear receptor subfamily 4 group A member 2 (Homo sapiens) (P43354 whole entry, looked up, the tested form may be a part): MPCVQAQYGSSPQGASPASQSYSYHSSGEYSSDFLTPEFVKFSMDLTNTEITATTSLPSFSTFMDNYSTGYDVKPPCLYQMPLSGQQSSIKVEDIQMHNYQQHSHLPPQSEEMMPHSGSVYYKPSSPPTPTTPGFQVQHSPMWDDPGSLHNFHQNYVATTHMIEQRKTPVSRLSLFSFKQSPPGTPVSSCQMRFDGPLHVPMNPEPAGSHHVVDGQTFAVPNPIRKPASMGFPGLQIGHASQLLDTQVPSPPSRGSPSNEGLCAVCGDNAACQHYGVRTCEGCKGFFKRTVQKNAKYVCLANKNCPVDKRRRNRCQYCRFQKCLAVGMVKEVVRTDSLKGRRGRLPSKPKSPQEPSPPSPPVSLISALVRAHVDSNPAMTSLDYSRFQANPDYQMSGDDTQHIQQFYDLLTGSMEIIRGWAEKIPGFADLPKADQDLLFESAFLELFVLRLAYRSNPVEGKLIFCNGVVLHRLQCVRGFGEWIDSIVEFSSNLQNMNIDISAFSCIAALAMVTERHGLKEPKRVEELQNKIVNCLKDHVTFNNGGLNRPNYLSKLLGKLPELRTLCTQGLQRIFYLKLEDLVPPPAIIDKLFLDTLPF
# In short: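 HepG2 cells transiently transfected with GAL4-UAS reporter units and chimeric NR-Gal4 constructs; chemical exposure 24 h. Reporter mRNA quantified by RT-PCR, fluorescent labelling and capillary electrophoresis; gain of signal fitted relative to DMSO baseline.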
Compound,outcome [1],outcome [2],outcome [3],outcome [4],outcome [5],outcome [6],outcome [7],outcome [8],outcome [9],outcome [10],outcome [11],outcome [12],outcome [13],AC50 [4],outcome [14],outcome [15],outcome [16],outcome [17],outcome [18]
CC(=O)CCC(C)C,inactive,inactive,inactive,inactive,inactive,inactive,inactive,inactive,inactive,,,,,,,,,,
C[Si](C)O[Si](C)C,inactive,inactive,,,inactive,inactive,inactive,inactive,inactive,inactive,inactive,inactive,inactive,,,,,,
Oc1ccc2c(c1)CCC2,inactive,inactive,,,inactive,,,inactive,inactive,inactive,inactive,inactive,,22.6 µM (active),inactive,inactive,inactive,inactive,
FC(F)(F)C(F)(F)C(F)(F)C(F)(F)C(F)(F)C(F)(F)C(F)(F)CCI,inactive,inactive,,,inactive,inactive,inactive,inactive,inactive,inactive,inactive,inactive,inactive,24.5 µM (active),,inactive,,inactive,inactive
CSc1ccc(Cl)cc1,inactive,,,inactive,inactive,inactive,,,inactive,inactive,,inactive,,,,inactive,inactive,,
O=c1[nH]cccc1O,inactive,inactive,,,inactive,inactive,,inactive,inactive,inactive,inactive,,inactive,,,,,inactive,inactive
O=C1c2ccccc2C(=O)c2c(Cl)cccc21,inactive,inactive,,,inactive,inactive,inactive,inactive,inactive,inactive,inactive,inactive,inactive,2.88 µM (active),,,inactive,inactive,inactive
